# FMDV inh: High Throughput Screening for Foot and Mouth Disease Virus Antivirals | Potency, µM (top dose mostly 57.9 µM), inactives show at the top dose activity change, negative = inhibition, hits mostly inhibitors | FMDV antiviral cell-based qHTS | 410,000 tested, 1.2% active; calls by dose curve; tested in HEK293T cells; also: read-out not given here; potency is read from the fitted curve at half-maximal effect; nearly all actives have a fitted effect of over 45% in size
# MARV entry inh: qHTS for inhibitors of binding or entry into cells for Marburg Virus | Marburg virus pseudotyped entry inhibition, cell reporter | Potency, µM (top dose mostly 37.8 µM), for the others: at the top dose activity change, negative = inhibition, actives largely listed as inhibitors | 300,000 tested, 1.8% active | AID 540276, 2011; calls by dose curve; tested in HEK293 cells; also: potency is read from the fitted curve at half-maximal effect
# Giardia FBPA inh-1: qHTS Assay for Inhibitors of Fructose-1,6-bisphosphate Aldolase from Giardia Lamblia; purified Giardia FBPA; 290,000 tested, 0.71% active; A8B2U2; Potency, µM (titrated, usually from 59.6 µM), for inactives: at the highest dose activity, negative = inhibition, actives largely listed as inhibitors; also: potency is read from the fitted curve at half-maximal effect; nearly all actives have a fitted effect of over 55% in size
# Target sequence (A8B2U2 whole entry, looked up): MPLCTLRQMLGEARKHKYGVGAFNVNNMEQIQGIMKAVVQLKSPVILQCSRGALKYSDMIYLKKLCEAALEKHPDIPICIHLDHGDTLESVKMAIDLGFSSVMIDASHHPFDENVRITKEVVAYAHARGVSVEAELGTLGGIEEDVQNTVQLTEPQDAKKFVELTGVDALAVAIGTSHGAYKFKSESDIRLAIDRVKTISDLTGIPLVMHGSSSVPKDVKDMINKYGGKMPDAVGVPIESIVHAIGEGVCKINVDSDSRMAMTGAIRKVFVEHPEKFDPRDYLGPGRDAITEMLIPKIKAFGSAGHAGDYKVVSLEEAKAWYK
#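 Giardia FBPA (40 nM reagent) was preincubated 10 min at RT with compound (up to 57.5 uM final), then substrate plus GAPDH/TPI/NAD/arsenate coupling system with diaphorase/resazurin was added; resorufin fluorescence (525/598 nm) was read after 20 min.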
# LASV entry inh: qHTS for Inhibitors of binding or entry into cells for Lassa Virus | Lassa virus pseudotype entry inhibition, cell reporter | Potency, µM (series often up to 37.9 µM), for the others: at the top dose activity change, negative = inhibition, actives largely listed as inhibitors | 300,000 tested, 1.2% active; calls by dose curve; tested in HEK293 cells; also: potency is read from the fitted curve at half-maximal effect; nearly all actives have a fitted effect of over 50% in size
# HCV inhibitor: qHTS Assay for Inhibitors of Hepatitis C Virus (HCV); Huh7.5.1 HCVcc-Cre infection, luciferase reporter, 44 h; Potency, µM (series often up to 41.8 µM), for the others: top-dose activity change, negative = inhibition, actives largely listed as inhibitors; 340,000 tested, 3.4% active; AID 651820, 2012; also: potency is read from the fitted curve at half-maximal effect
#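 Luciferase read-out (15 sec integration) after a 15 min room-temperature substrate step quantifies HCVcc-Cre infection. Cells, 1,000 per well, had compound added 4 h post-plating, then virus at ~0.5 moi, and were cultured 44 h.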
# HCMV antiviral: qHTS Assay for inhibitors of the human cytomegalovirus (HCMV) | 410,000 tested, 4.5% active | HFF cells, HCMV-luciferase reporter, 72 h; hits give low values | activity change, negative = inhibition, % at 57.5 µM; in the data active = activity change below about -60%; inconclusive = no clear call, values can overlap the other calls; inactive = above about -39%
#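 Inhibition of viral replication was scored as loss of reporter luminescence in HFFs infected with HCMV-luciferase (MOI 1 PFU/cell) for 72 h; compounds tested at 2 doses, normalized to buffer and Salinomycin controls.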
# Giardia growth: qHTS Assay for Inhibitors of Fructose-1,6-bisphosphate Aldolase from Giardia Lamblia: Giardia lamblia growth inhibition; shares compounds with Giardia FBPA inh-1; Giardia lamblia trophozoite growth inhibition; Potency, µM (titrated, usually from 57.5 µM), inactives show at the top dose activity change, negative = inhibition, most hits filed as inhibitors; 1,500 tested, 5% active; AID 2785, 2010;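 also: potency is read from the fitted curve at half-maximal effect; trophozoites exposed to compound for 48 h at 37 °C; nearly all actives have a fitted effect of over 70% in size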
# Mammal cell tox: qHTS Assay for Inhibitors of Fructose-1,6-bisphosphate Aldolase from Giardia Lamblia: Mammalian cellular toxicity. AID 2786, 2010. mammalian cell viability counter-screen, qHTS. 1,500 tested, 4% active. shares compounds with Giardia FBPA inh-1. Potency, µM (highest dose often 57.5 µM), inactives show at the top dose viability change, negative = toxicity, actives largely listed as inhibitors;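 also: Chinese hamster ovary cells used as mammalian cytotoxicity surrogate; viability measured as cellular ATP by luminescence; potency is read from the fitted curve at half-maximal effect; compound exposure lasted 48 h before reading; nearly all actives have a fitted effect of over 60% in size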
# Giardia FBPA inh-2: qHTS Assay for Inhibitors of Fructose-1,6-bisphosphate Aldolase from Giardia Lamblia: Primary screen confirmation; shares compounds with Giardia FBPA inh-1; purified Giardia aldolase enzyme activity, qHTS; Potency, µM (top dose mostly 57.5 µM), for inactives: at the top dose activity change, negative = inhibition, hits mostly inhibitors; 1,500 tested, 5% active; AID 2787, 2010; also: potency is read from the fitted curve at half-maximal effect; nearly all actives have a fitted effect of over 45% in size
# Rabbit FBPA inh: qHTS Assay for Inhibitors of Fructose-1,6-bisphosphate Aldolase from Giardia Lamblia: Rabbit FBPA Selectivity | Potency, µM (top dose mostly 57.5 µM), without a hit: top-dose activity, negative = inhibition, hits mostly inhibitors | shares compounds with Giardia FBPA inh-1 | AID 2794, 2010 | 1,500 tested, 4% active | Rabbit muscle FBPA enzyme inhibition, selectivity counter-screen; also: potency is read from the fitted curve at half-maximal effect; nearly all actives have a fitted effect of over 60% in size
# Target sequence (P00883 whole entry, looked up): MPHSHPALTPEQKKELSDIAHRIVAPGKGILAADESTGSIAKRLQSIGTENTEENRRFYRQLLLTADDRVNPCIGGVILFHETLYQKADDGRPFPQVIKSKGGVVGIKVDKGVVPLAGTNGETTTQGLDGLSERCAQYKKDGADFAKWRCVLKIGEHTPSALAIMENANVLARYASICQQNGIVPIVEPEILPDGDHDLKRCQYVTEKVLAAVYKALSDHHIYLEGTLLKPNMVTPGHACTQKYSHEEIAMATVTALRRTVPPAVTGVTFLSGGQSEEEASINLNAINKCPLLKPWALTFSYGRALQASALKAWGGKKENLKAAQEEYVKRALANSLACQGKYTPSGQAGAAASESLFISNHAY
# GAPDH coupling: qHTS Assay for Inhibitors of Fructose-1,6-bisphosphate Aldolase from Giardia Lamblia: Coupling assay counterscreen confirmation | 1,500 tested, 6% active | GAPDH coupling enzyme counterscreen, biochemical, qHTS | AID 2795, 2010 | shares compounds with Giardia FBPA inh-1 | Potency, µM (highest dose often 57.5 µM), for the others: top-dose activity change, negative = inhibition, usual class: inhibitors; also: potency is read from the fitted curve at half-maximal effect; nearly all actives have a fitted effect of over 55% in size
# * hit, by the source's call; ? = inconclusive; / = no result shown; ! = not confirmed by another sample; [ ] = another dose, or the depositor's remark. In the library only some 8.3% were active in any assay of this set; here they are far more common. Unless noted, calls follow the shape of the dose curve; as a rule, active = well fitted curve in the direction sought with a large enough effect; inconclusive = small, poorly fitted or top-dose-only effect, or another doubt; inactive = no such curve, though single readings can be large; an effect the other way counts as inactive or inconclusive. % is scaled to controls: 0 for no effect and ±100 for the full control effect.
SMILES,FMDV inh,MARV entry inh,Giardia FBPA inh-1,LASV entry inh,HCV inhibitor,HCMV antiviral,Giardia growth,Mammal cell tox,Giardia FBPA inh-2,Rabbit FBPA inh,GAPDH coupling
Cc1ccc(NC(=O)c2c(NC(=O)c3ccc(F)cc3)sc3c2CCCC3)cc1C,45%,/,/,-4%[46.1 µM],/,21,/,/,/,/,/
CN(CC(=O)O)S(=O)(=O)/C=C/c1ccccc1,-14%,5%[46.1 µM],0%,-3%[46.1 µM],8%,?,/,/,/,/,/
COC(=O)c1sccc1S(=O)(=O)N(CC(=O)NCc1ccc(C)cc1)c1ccccc1,-5%,/,/,-11%[46.1 µM],/,3,/,/,/,/,/
O=C(Nc1ccc(F)c(Cl)c1)c1cc(S(=O)(=O)N2CCCc3ccccc32)ccc1F,-6%,/,/,19%[46.1 µM],/,-32,/,/,/,/,/
O=C(c1ccccc1Cl)n1nc(-c2cccnc2)nc1NCc1ccc(F)cc1,-13%,4%[46.1 µM],/,0%[46.1 µM],/,1,/,/,/,/,/
N[C@H](CCC(=O)NCC(=O)O)C(=O)O,1%,/,-24%,/,/,/,/,/,/,/,/
CCOc1ccccc1CN1C(=O)c2ccccc2C1C(=O)NC1CCCCCC1 (centres undefined),33%,?,/,?,/,-5,/,/,/,/,/
CCCCc1nc(Cl)c(CO)n1Cc1ccc(-c2ccccc2-c2nn[nH]n2)cc1,-22%,/,13µM*!,/,0.56µM*,1,?,6%,12%,26%,20%
CC(=O)N(c1ccccc1C)C1CCCC1,-9%,-2%,-1%,3%,32%,-27,/,/,/,/,/
Cc1cccc(C)c1NC(=S)NC(=O)c1ccc(Br)o1,-22%,/,-12%,/,-11%,-33,/,/,/,/,/
C[n+]1cccc2c(Br)ccc([O-])c21,-20%,7%[46.1 µM],0.18µM*,?,8%,4,20µM*,-16%,4µM*,13µM*,4.5µM*
O=C(Nc1ccc(F)cc1)C1CCN(c2nc3ccccc3nc2C(F)(F)F)CC1,0%,/,/,15%[46.1 µM],/,-3,/,/,/,/,/
O=C(O)C1Cc2c([nH]c3ccccc23)C(c2coc3ccccc3c2=O)N1 (centres undefined),1%,/,-7%,/,/,/,/,/,/,/,/
COc1ccc(OC)c(C2=Nn3c(nnc3-c3cccc(OC)c3OC)SC2)c1,/,/,5%,/,/,/,/,/,/,/,/
Cc1ccccc1/C=N/n1c(-c2ccccn2)n[nH]c1=S,-13%,-2%,4µM*,?,4%,-5,4%[38.3 µM],-8%,-15%,-17%,-17%
CCOC(=O)c1c(NC(=O)CC)sc2c1CCN(Cc1ccccc1)C2,-28%,/,11µM*,/,11µM*,-1,?,-17%,5%,11%,-9%
COc1cc(S(=O)(=O)NCCN2CCOCC2)ccc1-n1cnnn1,8%,?,18µM*,11%[46.1 µM],1%,-25,4%[10.4 µM],3%,-1%,13%,5%
Cc1nn2c(C)c(C(=O)NC(C)(C)C)cnc2c1-c1ccc(F)cc1,1%,/,/,1%[46.1 µM],/,2,/,/,/,/,/
COC(=O)C1(Cc2ccccc2)C2c3cc(C(=O)N4CCCC4)n(Cc4ccc(OC(F)(F)F)cc4)c3CC2CN1C(=O)c1ccccc1 (centres undefined),/,/,-7%,/,/,/,/,/,/,/,/
COc1cccc(CCc2nnc(CCC(=O)N3CCN(Cc4ccccn4)CC3)o2)c1,0%,?,5.6µM*,17%[46.1 µM],15%,-1,-1%[38.3 µM],-7%,-6%,4%,2%
O=C1/C(=C/c2ccccc2)Oc2ccccc21,/,/,1%[12.9 µM],/,/,/,/,/,/,/,/
C/C(=C\C[Si](C)(C)C)CC[C@H](O)C1=CCCCC1=O,/,/,-1%,/,/,/,/,/,/,/,/
Clc1cccc(CN2CCN(Cc3ccco3)CC2)c1,6%,-3%,14µM*,?,16%,5,-17%,-9%,-1%,-3%,2%
O=C(NN1C(=O)/C(=C/c2ccc(O)c(O)c2)SC1=S)c1ccccc1,?,?,14µM*,?,-15%,18,-4%,-9%,-20%,-25%,0%
CC(=O)c1ccc(N2CCN(C(=O)Nc3cn(CC(C)C)c(=O)c4ccccc34)CC2)cc1,0%,/,/,28%[46.1 µM],/,0,/,/,/,/,/
SMILES,FMDV inh,MARV entry inh,Giardia FBPA inh-1,LASV entry inh,HCV inhibitor,HCMV antiviral,Giardia growth,Mammal cell tox,Giardia FBPA inh-2,Rabbit FBPA inh,GAPDH coupling
COc1cc(OC)c(OC)cc1CN1CCCC(C(=O)N2CCCC2)C1 (centres undefined),-2%,?,28µM*,1%,-11%,-26,26%,4%,2%,2%,7%
C=CCN(CC=C)CCOc1cc(C)ccc1[N+](=O)[O-],-7%,-11%[46.1 µM],?,-1%,-17%,-4,/,/,/,/,/
CC1=CC(=O)NP(=O)(Oc2ccc3ccccc3c2)N1 (centres undefined),-24%,25%,16µM*,-23%,23%,8,?,10%,-17%,7%,12%
Nc1nnc(-c2ccco2)s1,/,1%,6.3µM*,-2%,4%,51,5%,-14%,1%,4%,1%
CCNc1ncc2nc(-c3ccccc3)c(=O)n(CCOC)c2n1,8%,/,0%,/,/,/,/,/,/,/,/
COC(=O)C1CCN(S(=O)(=O)c2cc3c4c(c2)CC(=O)N4CCC3)CC1,-10%,/,/,-9%[46.1 µM],/,1,/,/,/,/,/
O=C(NC(=S)N(CCO)Cc1ccccc1)c1ccc(S(=O)(=O)N2CCCC2)cc1,-1%,?,8.9µM*,6%,14%,-17,0%[10.4 µM],7%,4%,8%,10%
N#Cc1ccc(S(=O)(=O)N[C@H]2CC[C@@]34CCCN3C(=O)CCC[C@H]4[C@H]2Cc2ccccc2)cc1,/,/,/,/,/,-35,/,/,/,/,/
O=C(CCN1CCCCC1)Nn1c(=S)[nH]c2ccccc2c1=O,0%,?,22µM*,13%,10%,20,?,11%,1%,12%,5%
